This is an account of results in PubChem BioAssay (NCI).

This is part of a sample that, as a whole, favours compounds with a hit. Of some 83,000 tested, about 20% had one in any assay.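 Single-concentration screen, 48 h exposure, 96-well plates. Endpoint: percent growth. Below 10 = active.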 Unmarked numbers belong to inactive results. Calls of active or inactive are those of the source.

The assay has as its system MDA-MB-468 breast. The assay can be described thus: NCI-60 one-dose screen, 48 h (100 = growth as untreated, 0 = no growth, -100 = all killed). Particulars: 10 µM unless noted.
For the compound `CCc1ccc(OCc2ccccc2C(=O)Nc2ccc3nc(C)cc(N)c3c2)cc1`, the growth was -58.4% (active). The figure for `O=C(CCCCCCNC(=O)C(O)(O)C(F)(F)F)Nc1ccc(-c2ccccc2)cc1` is -10.5% (active). Consider `COC(=O)c1ccccc1C(=O)c1c(C)cc(C)cc1C`, for which the growth is 103%. In the case of `O=C(/C=C/c1ccccc1Cl)c1cccc(OCCCCOc2cccc(C(=O)/C=C/c3ccccc3Cl)c2)c1` it was 110%; in that of `COc1ccc(Cl)cc1C(=O)Nc1nc2ccc(Cl)cc2s1`, 76.7%; in that of `O=C1/C(=C/c2ccc([N+](=O)[O-])cc2)Oc2ccc(O)cc21`, -63.3% (active). Take `Nc1nc(Cl)cc(Cl)n1`: the growth is 99.4%. Regarding `CCC(=O)c1cc([N+](=O)[O-])c(Br)s1`, the growth was 74.6%.

`Cc1occc1-c1nc2s/c(=C/c3ccc(-c4cc(C(F)(F)F)ccc4Cl)o3)c(=O)n2n1`: the growth was 108%.

In the case of `CC12CCC3C4(C)COC(c5ccco5)OC4CCC3(C)C1CC(C1=CCOC1=O)O2` (stereo not given), the growth is 91.8%. Regarding `O=C(CN1C(=O)S/C(=C\C(Cl)=C\c2ccccc2)C1=O)NC1C=CS(=O)(=O)C1` (stereo not given), the growth is -54.5% (active).

As for `Cc1cc(Cl)c2ccc(N(C)C)cc2n1`, the growth was 94.3%. As for `COc1cc(C2c3cc(OC(C)=O)c(OC)cc3CC3C(=O)OCC32)ccc1OC(C)=O` (stereo not given), the growth was 96%.

For `C[N+]1(CC2CO2)CCCCCC1` (stereo not given), the growth was 103%. For `CCOC(=O)c1c(Nc2ccccc2)nn2c(-c3ccccc3)ccnc12`, the growth is 98%. In the case of `OCC(O)C(O)C(O)C(/C=N/Nc1ccccc1)=N/Nc1ccccc1` (stereo not given) it was 68%; in that of `CSc1cccc(NC(=O)Nc2nc3c(C)cccc3s2)c1`, 84.6%. Turning to `C=CC(=O)N[C@@H](/C=C/C(=O)OCC)Cc1ccc(-c2cc(Cl)cc(Cl)c2)cc1`, the growth is 1.83% (active).

With `Cc1nc2cc(Nc3nc(Nc4ccc(F)cc4)nc(N4CCN(C)CC4)n3)ccc2n1Cc1ccccc1`, the growth was -32.7% (active). The figure for `CN1C(=O)C(C2=NN(C=O)C(c3ccc(F)cc3)C2)C(=O)N(C)C1=O` (stereo not given) is 89.4%; for `COc1cccc2nc(Nc3cccc(NC(=O)c4ccc(N5CCN(C)CC5)c(C(F)(F)F)c4)c3)ccc12` it is 20.2%.

As for `OC1CCCc2ccccc21` (stereo not given), the growth is 97.4%. In the case of `Cc1c(-c2nc3ccc(F)cc3c(=O)[nH]2)c2ccccc2n1C` it was 6.2% (active).

Turning to `Cc1ccc(OCCn2c(C)nn(-c3ccc(Cl)cc3)c2=O)cc1`, the growth was 124%. Take `COc1ccc(C(=O)c2cc3c(N)c(C(=O)Nc4cccc(Cl)c4)sc3nc2C)cc1`: the growth was 10.5%.

As to `O=C(/C=C/C12c3ccccc3C(c3ccccc31)C1C(=O)NC(=O)C12)c1ccc(I)cc1` (stereo not given), the growth was 51.2%. The figure for `CC(=O)OC[C@H]1OC(Sc2sc(C(=O)c3ccc(C)cc3)c(N)c2-c2nc3ccccc3s2)[C@H](OC(C)=O)[C@@H](OC(C)=O)[C@@H]1OC(C)=O` (stereo not given in full) is 75.4%; for `Cc1cc(C)c(C(=O)OC(C)CNC2CCCCC2)c(C)c1` (stereo not given) it is 103%; for `CCOc1ccccc1C(=O)N1CCN(c2cc(Cl)cc(Cl)c2)CC1` it is 3.92% (active).

Consider `CCCCNC(=O)Oc1ccc(/C(=C(/CC)Cc2ccccc2)c2ccc(OCCCN(C)C)cc2)cc1`, for which the growth is 72.9%. On to `CCCCCCCCCCCCNC(=O)[C@H]1CSC(c2ccsc2)N1` (stereo not given in full), for which the growth was -74.1% (active). Regarding `COc1cc(OC)cc(-c2cncn2-c2ccc(-c3nc4cc(OC)cc(OC)c4s3)cc2)c1`, the growth is 4% (active).

For `COc1ccc2nc(-c3ccc(OC)c(OC)c3)cc(-c3nnc(SCC(=O)Nc4ccc(C(C)=O)cc4)o3)c2c1`, the growth is 103%. Take `CC1(C)C2CC=C(/C=N/NC(=O)C3CCC(=O)N3)C1C2` (stereo not given): the growth was 114%. The figure for `Nc1cc(N)c(S(=O)(=O)O)cc1N=Nc1cc([N+](=O)[O-])ccc1O` is 102%; for `O=C(CN1CCN(c2cc3c(cc2F)c(=O)c(C(=O)O)cn3C2CC2)CC1)Nc1cc(=O)[nH]c(=O)[nH]1` it is 89.7%. Regarding `O=C(Nc1cccc2ccccc12)c1cc2ccccc2cc1O`, the growth was -17.6% (active). With `O=[N+]([O-])c1ccc(O)c(-c2nc3ccccc3s2)c1`, the growth is 63.5%. In the case of `Fc1cccc(Oc2ccc(Nc3ncnc4ccc(OCCCN5CCOCC5)cc34)cc2Cl)c1` it was -14.1% (active). In the case of `Cc1cc(=O)oc2cc(Oc3nc(-c4ccccc4)cn4c(-c5ccccc5)cnc34)ccc12` it was 44.2%.
